Data as given in PubChem BioAssay (NCATS).
Where “and” joins values, the source holds several entries; their conditions need not be identical. Identical values can stand only once. Records with an inconclusive call do not appear. Where a call stands in place of a potency, no number is given. A structure can be active in one record and inactive in another. Calls of active or inactive are those of the source. Calls follow the shape of the dose curve; as a rule, active = well fitted curve in the direction sought with a large enough effect; inconclusive = small, poorly fitted or top-dose-only effect, or another doubt; inactive = no such curve, though single readings can be large; an effect the other way counts as inactive or inconclusive.

How the values were obtained:
[1] = target: Glutathione peroxidase 1 (Homo sapiens) (UniProt P07203); test: Primary qHTS Assay for Inhibitors of Recombinant Selenoprotein Glutathione Peroxidase 1 (GPX1) (AID 1845191); also: nearly all actives have a fitted effect of over 65% in size
Procedure, shortened: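 NADPH consumption tracked by fluorescence at 340/450 nm between t=0 and t=15 min, room temperature. Final mix: 10 nM GPX1, 100 nM glutathione reductase, 1 mM GSH, 0.5 mM NADPH, 0.5 mM cumene hydroperoxide, 0.01% BSA; 30 min compound–enzyme preincubation.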

[2] = target: Phospholipid hydroperoxide glutathione peroxidase GPX4 (Homo sapiens) (UniProt P36969); test: Primary qHTS Assay for Inhibitors of Recombinant Selenoprotein Glutathione Peroxidase 4 (GPX4) (AID 1845192); also: nearly all actives have a fitted effect of over 65% in size; also: potency is read from the fitted curve at half-maximal effect
Procedure, shortened: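 NADPH consumption followed by fluorescence at 340/450 nm, t=0 and after 15 min at room temperature. Reaction started with cumene hydroperoxide (0.5 mM final) after 30 min compound–GPX4 preincubation; final 200 nM GPX4, 100 nM GR, 1 mM GSH, 0.5 mM NADPH.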

[3] = Quantitative High-Throughput drug screen in 47 multiple myeloma cell lines against the NCATS MIPE library collection: FR4_PLB cell viability assay (AID 1918924; also: nearly all actives have a fitted effect of over 35% in size; also: potency is read from the fitted curve at half-maximal effect)
Procedure, shortened: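 Myeloma cells (500 per well) were exposed to MIPE 4.0 compounds by pin transfer and incubated 48 hours at 37C, 5% CO2. Viability was read as ATP by CellTiter-Glo luminescence, normalised to DMSO (100%) and media-only (0%) wells.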

[4] = Quantitative High-Throughput drug screen in 47 multiple myeloma cell lines against the NCATS MIPE library collection: Delta47_JCRB cell viability assay (AID 1918925; also: nearly all actives have a fitted effect of over 45% in size; also: potency is read from the fitted curve at half-maximal effect)
Procedure, shortened: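 Myeloma cell lines, 500 cells per well, exposed to MIPE 4.0 library compounds for 48 h at 37C, 5% CO2. Viability from ATP by CellTiter-Glo luminescence; normalised to DMSO (100%) and media-only (0%) wells.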

[5] = target: Luciferin 4-monooxygenase (Photinus pyralis) (UniProt P08659); test: Primary firefly luciferase (FLuc) qHTS assay for identification of artifact compounds. (AID 1845220); also: nearly all actives have a fitted effect of over 60% in size
Procedure, shortened: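 Compounds sat 15 min at room temperature with 10 uM luciferin and 10 uM ATP (pH 7.6 Tris acetate). Firefly luciferase (10 nM final) was then added, and luminescence was read 5 min later. Data normalized to no-enzyme and DMSO controls were Hill-fitted.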

[6] = Primary fluorescence-based thiol-reactive (MSTI) qHTS assay for identification of artifact compounds. (AID 1845221);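 also: series mostly up to about 54 µM; thiol-reactive compounds lower the probe fluorescence signal; nearly all actives have a fitted effect of over 65% in size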
Procedure, shortened: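 A multi-concentration qHTS design tested compounds against 4 uM MSTI, pH 7.4 phosphate-buffered saline. Plates were protected from light for 1 h at room temperature before imaging fluorescence.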

[7] = tested on: Nanoluciferase (engineered Oplophorus gracilirostris luciferase); test: Primary Nanoluciferase (NLuc) qHTS assay for identification of artifact compounds. (AID 1845222); also: series mostly up to about 54 µM
Procedure, shortened: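 Luminescence from secreted NLuc (filtered, 1:55-diluted S16 cell medium) read 5 min after Nano-Glo substrate; compounds preincubated 15 min, RT. Hill fits of inhibition normalized to DMSO and no-enzyme.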

[8] = Primary redox qHTS assay for identification of artifact compounds. (AID 1845223)
Procedure, shortened: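 Redox-cycling detection via DTT (250 uM final) oxidation coupled to Amplex Red (25 uM)/HRP (250 mU/mL) in HBSS. 15 min preincubation plus 30 min after DTT, room temperature. Ex/Em 525/598 nm; 4-parameter Hill fit against DMSO and 10 uM DA3003.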

Chain of Glutathione peroxidase 1 (Homo sapiens) (P07203 whole entry, looked up): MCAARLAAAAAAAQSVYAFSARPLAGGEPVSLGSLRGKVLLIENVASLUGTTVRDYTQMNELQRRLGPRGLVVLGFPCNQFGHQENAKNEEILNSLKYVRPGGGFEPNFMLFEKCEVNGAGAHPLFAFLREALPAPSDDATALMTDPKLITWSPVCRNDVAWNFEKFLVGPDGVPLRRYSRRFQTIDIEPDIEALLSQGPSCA
Chain of Phospholipid hydroperoxide glutathione peroxidase GPX4 (Homo sapiens) (P36969 whole entry, looked up): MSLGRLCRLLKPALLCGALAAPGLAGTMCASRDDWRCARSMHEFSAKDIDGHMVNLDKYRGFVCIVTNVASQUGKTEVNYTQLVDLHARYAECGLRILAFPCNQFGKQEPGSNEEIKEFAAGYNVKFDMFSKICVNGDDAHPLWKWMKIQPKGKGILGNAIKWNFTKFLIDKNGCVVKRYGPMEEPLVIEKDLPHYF

For `CCCCNc1cc(C(=O)O)cc(S(N)(=O)=O)c1Oc1ccccc1`, the Potency [1] was “inactive”, the Potency [2] was “inactive” and the Potency [3] was “inactive”. For the same molecule, the Potency [4] was “inactive”.
With `Cc1cc2c(C(C)C)c(O)c(O)c(C=O)c2c(O)c1-c1c(C)cc2c(C(C)C)c(O)c(O)c(C=O)c2c1O` the Potency [1] was “inactive”, the Potency [2] was 10.1 µM (active) and inactive and the Potency [3] was 10.5 µM (active). The Potency [4] was 8.33 µM (active).
In the case of `COc1ccc2c3n(c(=NC(=O)c4cccnc4)nc2c1OC)CCN3`, the activity, negative = inhibition [1] is reported as 0.782% [at 4.49 µM] (inactive), the outcome [2] is reported as “inactive [at 4.52 µM]” and the Potency [3] is reported as 16.6 µM (active). The Potency [4] was 2.09 µM (active).
With `NC(=O)c1ccc(-c2nc(-c3ccc4c(c3)OCCO4)c(-c3ccccn3)[nH]2)cc1` the Potency [2] was “inactive”.
With `Nc1cccc(S(=O)(=O)N2CCCN(S(=O)(=O)c3ccc4c(c3)OCCO4)CC2)c1` the Potency [1] was “inactive”, the Potency [2] was “inactive” and the Potency [4] was 0.833 µM (active).
With `COCC(=O)NCC=Cc1ccc2ncnc(Nc3ccc(Oc4ccc(C)nc4)c(C)c3)c2c1` the Potency [3] was 26.4 µM (active) and the Potency [4] was 14.8 µM (active).
With `Cc1c(CCOc2ccc(C(=O)O)cc2)c2cc(Cl)ccc2n1C(c1ccccc1)c1ccccc1` the Potency [3] was “inactive”.
For `Cc1cc2c(F)c(Oc3ncnn4cc(OC[C@@H](C)O)c(C)c34)ccc2[nH]1`, the Potency [2] was “inactive” and the Potency [4] was 16.6 µM (active).
In the case of `CC(C=CC1=C(C)CCCC1(C)C)=CC=CC(C)=CC(=O)O`, the Potency [4] is reported as 11.8 µM (active) and 4.18 µM (active).
In the case of `CCOc1cc(N2CCC(O)CC2)ccc1Nc1ncc2c(n1)N(C)c1ccccc1C(=O)N2C`, the Potency [2] is reported as “inactive”, the Potency [3] is reported as 11.8 µM (active) and the Potency [4] is reported as 4.18 µM (active).
For `C#Cc1cccc(Nc2ncnc3cc(OCCOC)c(OCCOC)cc23)c1`, the Potency [2] was “inactive”, the Potency [5] was “inactive” and the Potency [6] was “inactive”. For the same molecule, the outcome [7] was “inactive”, the Potency [3] was 16.6 µM (active) and the Potency [4] was 4.18 µM (active).
With `Cc1ccc(-n2nc(C(C)(C)C)cc2NC(=O)Nc2ccc(OCCN3CCOCC3)c3ccccc23)cc1` the Potency [2] was “inactive” and the Potency [4] was 2.64 µM (active).
With `CN[C@@H](C)C(=O)N[C@H]1CCCC[C@H]2CC[C@@H](C(=O)N[C@@H](c3ccccc3)c3cn(CCCCc4ccc(CCCCn5cc([C@@H](NC(=O)[C@@H]6CC[C@@H]7CCCC[C@H](NC(=O)[C@H](C)NC)C(=O)N76)c6ccccc6)nn5)cc4)nn3)N2C1=O` the Potency [2] was “inactive” and the Potency [4] was 3.72 µM (active).
In the case of `C[C@]12CC[C@H](O)CC1=CC[C@@H]1[C@H]2CC[C@]2(C)C(c3cccnc3)=CC[C@H]12`, the Potency [3] is reported as “inactive” and the Potency [4] is reported as “inactive”.
For `CCN(c1ccccc1)c1cc(NC)[n+](C)c(C)n1`, the Potency [2] was “inactive”, the Potency [3] was “inactive” and the Potency [4] was “inactive”.
In the case of `O=c1[nH]c(-c2ccc(C(F)(F)F)cc2)nc2c1CSCC2`, the Potency [2] is reported as “inactive”, the Potency [5] is reported as “inactive” and the Potency [6] is reported as “inactive”. For the same molecule, the outcome [7] was “inactive” and the Potency [3] was “inactive”.
For `NC(=O)c1ccc(I)c([N+](=O)[O-])c1`, the Potency [2] was “inactive” and the Potency [4] was 18.7 µM (active).
In the case of `Cc1c(CN2CCN(C(=O)C(C)C)CC2)sc2c(N3CCOCC3)nc(-c3cnc(N)nc3)nc12`, the Potency [4] is reported as 0.0469 µM (active).
For `COc1ccc([C@@H]2CC(=O)c3c(O)cc(O[C@@H]4O[C@H](CO[C@@H]5O[C@@H](C)[C@H](O)[C@@H](O)[C@@H]5O)[C@@H](O)[C@H](O)[C@@H]4O)cc3O2)cc1O`, the Potency [2] was “inactive”, the Potency [3] was “inactive” and the Potency [4] was “inactive”.
With `NC(=O)c1ccc(-c2nc(-c3ccc4c(c3)OCO4)c(-c3ccccn3)[nH]2)cc1` the Potency [2] was “inactive”, the Potency [3] was 14.8 µM (active) and the Potency [4] was “inactive”.
For `Cc1csc(NC(=O)c2sc3nc4c(c(C(F)(F)F)c3c2N)CCC4)n1`, the Potency [2] was “inactive”, the Potency [6] was “inactive” and the outcome [7] was “inactive”. The outcome [8] was “inactive”, the Potency [3] was “inactive” and the Potency [4] was “inactive”.
With `COc1cc(F)c(F)c(Nc2ccc(I)cc2F)c1NS(=O)(=O)C1(C[C@H](O)CO)CC1` the Potency [2] was “inactive”, the Potency [5] was “inactive” and the Potency [6] was “inactive”. The outcome [7] was “inactive”.
For `O=C(Nc1cccnc1)N1CCC(Cc2cccc(Oc3ccc(C(F)(F)F)cn3)c2)CC1`, the Potency [2] was “inactive”, the Potency [5] was “inactive” and the Potency [6] was “inactive”. For the same molecule, the outcome [7] was “inactive”, the Potency [3] was 16.6 µM (active) and the Potency [4] was 9.35 µM (active).
In the case of `COc1ccc(-c2ccc3c(N4CCOC[C@H]4C)nc(N4CCOC[C@H]4C)nc3n2)cc1CO`, the Potency [3] is reported as 0.0235 µM (active).
In the case of `O=C1CCCC2=C1C(c1[nH]ncc1Cl)N=C(Nc1nc3ccccc3o1)N2` (centres undefined), the Potency [2] is reported as “inactive”, the Potency [5] is reported as “inactive” and the Potency [6] is reported as “inactive”. The outcome [7] was “inactive”.
With `CCOc1ccc(Cc2cc([C@@H]3O[C@H](CO)[C@@H](O)[C@H](O)[C@@H]3O)ccc2Cl)cc1` the Potency [4] was “inactive”.
In the case of `COc1ccc(COc2cc3oc(=O)c4cc(C(C)O)ccc4c3cc2OC)cc1` (centres undefined), the Potency [2] is reported as “inactive” and the Potency [4] is reported as 11.8 µM (active).
In the case of `Cc1cc([C@@H](C)Nc2ccccc2C(=O)O)c2nc(N3CCOCC3)cc(=O)n2c1`, the Potency [4] is reported as 2.7 µM (active).
In the case of `CC(C)(C)OC(=O)CN(Cc1ccc(Cl)cc1)Cc1ccc([N+](=O)[O-])s1`, the Potency [2] is reported as “inactive” and the Potency [3] is reported as “inactive”.
With `CCOc1cc(C=C2C(=O)N(c3ccccc3)N=C2C)cc(Cl)c1OCC(=O)OC` the Potency [3] was “inactive” and the Potency [4] was 9.35 µM (active).
In the case of `OCCC#Cc1nc(-c2ccc(F)cc2)c(-c2ccncc2)n1CCCc1ccccc1`, the Potency [2] is reported as “inactive” and the Potency [4] is reported as 13.2 µM (active).
For `CC1(C)CNc2cc(NC(=O)c3cccnc3NCc3ccncc3)ccc21`, the Potency [2] was “inactive”, the outcome [7] was “inactive” and the outcome [8] was “inactive”. For the same molecule, the Potency [4] was “inactive”.
In the case of `CCCS(=O)(=O)Nc1ccc(F)c(C(=O)c2c[nH]c3ncc(-c4ccc(Cl)cc4)cc23)c1F`, the Potency [2] is reported as “inactive”, the Potency [5] is reported as “inactive” and the Potency [6] is reported as “inactive”. For the same molecule, the outcome [7] was “inactive” and the Potency [4] was 8.33 µM (active).
